High-throughput results (PubChem BioAssay)
NS1 inh: qHTS Assay for Inhibitors of Influenza NS1 Protein Function; AID 2326, 2010; 0.4% of 270,000 active; Potency, µM (top dose mostly 46.1 µM), inactives show at the top dose activity, positive = more growth; calls by dose curve; also: actives are rising curves; nearly all actives have a fitted effect of over 50% in size
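In this qHTS, NS1 from influenza A is expressed in budding yeast, where it slows growth. Cells are switched from glucose to 2% galactose medium (pH 6.0, -URA), treated with compound, and growth recovery is read at OD600.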
Cruzain Triton: qHTS Assay for Promiscuous and Specific Inhibitors of Cruzain (with detergent); Cruzipain (Trypanosoma cruzi), P25779; purified cruzain, Z-FR-AMC fluorescence, 0.01% Triton; Potency, µM, inactives show max response, negative = inhibition, hits mostly inhibitors; 0.43% of 200,000 active; AID 1478, 2009;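 also: plate controls were neutral wells for no effect and buffer without enzyme for full effect; nearly all actives have a fitted effect of over 40% in size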
Target sequence (P25779 123-467 limits assumed): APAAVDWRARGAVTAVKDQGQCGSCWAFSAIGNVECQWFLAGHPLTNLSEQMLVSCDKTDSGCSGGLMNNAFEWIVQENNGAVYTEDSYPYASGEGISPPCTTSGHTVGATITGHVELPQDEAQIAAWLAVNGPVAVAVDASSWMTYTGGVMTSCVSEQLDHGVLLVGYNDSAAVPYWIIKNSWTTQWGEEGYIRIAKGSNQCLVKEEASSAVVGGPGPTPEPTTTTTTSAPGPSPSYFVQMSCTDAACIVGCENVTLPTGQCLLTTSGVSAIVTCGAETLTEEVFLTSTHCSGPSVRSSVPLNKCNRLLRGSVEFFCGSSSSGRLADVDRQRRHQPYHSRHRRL
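Cruzain (1.5 nM) preincubated 15 min at RT with compound in 100 mM sodium acetate pH 5.5, 5 mM DTT, 0.01% Triton X-100. Reaction started with 2 uM Z-FR-AMC; AMC fluorescence (ex 360/em 450 nm) change over 60 s gave rate.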
Cruzain inh noDet: qHTS Assay for Promiscuous and Specific Inhibitors of Cruzain (without detergent) | Cruzipain (Trypanosoma cruzi), P25779 | purified cruzain, Z-FR-AMC fluorescence, no detergent | Potency, µM, for inactives: max response, negative = inhibition, usual class: inhibitors | 2.3% of 200,000 active;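 also: plate controls were enzyme without inhibitor for no effect and buffer without enzyme for full effect; nearly all actives have a fitted effect of over 40% in size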
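Purified cruzain at 1.5 nM, pre-incubated 15 min with compound at room temperature in 100 mM sodium acetate pH 5.5, 5 mM DTT, 0.00005% Triton X-100. Reaction started with 2 uM Z-FR-AMC; AMC fluorescence increase over 60 s gives rate.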
* = called active by the depositor; u = inconclusive; x = no result shown. This is one part of a sample in which hits are shown more often than they occur. Unless noted, calls follow the shape of the dose curve; as a rule, active = well fitted curve in the direction sought with a large enough effect; inconclusive = small, poorly fitted or top-dose-only effect, or another doubt; inactive = no such curve, though single readings can be large; an effect the other way counts as inactive or inconclusive. Potency is read from the fitted curve at half-maximal effect.

SMILES | NS1 inh | Cruzain Triton | Cruzain inh noDet
CC1=CN2C(=N)/C(=C/c3ccco3)C(=O)N=C2S1 | 3.6% | -8.4% | -9.4%
Cn1cccc1-c1nc2ccc(NC(=O)c3ccco3)cc2[nH]1 | -7.0% | -9.6% | -4.0%
COc1cccc(-c2ccc3ncnc(N4CCOCC4)c3c2)c1 | x | 1.2% | -3.9%
O=C(CSc1nc2c(oc3ccccc32)c(=O)n1Cc1ccco1)Nc1ccccc1Cl | x | 0.6% | 0.9%
CCN(CC)c1ccc(C(=O)N2CCC(c3c[nH]c4ccccc34)(c3c[nH]c4ccccc34)CC2)cc1 | x | -1.6% | 10µM*
Nc1cccc(N)c1 | x | 11.2µM* | u
COc1ccc(-n2c(=O)c(-c3ccccc3)nc3cnc(N4CCN(C)CC4)nc32)cc1 | x | 0.2% | -1.7%
COc1ccc(/C=N/Nc2nc(-c3cccc(S(=O)(=O)N4CCCC4)c3)cs2)c(OC)c1 | u | -1.8% | 7.94µM*
CCOc1ccc(C2c3[nH]c4ccccc4c3CCN2C(=O)CCC2CCCC2)cc1 (stereo not drawn) | x | 3.1% | u
COc1ccc(O)c(/C=N/NC(=O)c2ccc(CSc3nc(C)cc(C)n3)cc2)c1 | 18.7% | -3.8% | 7.3%
COc1ccc(C(=O)N(c2ccc(C)cc2)S(=O)(=O)c2ccc(C)cc2)cc1 | x | -2.9% | u
COc1ccc(Cl)cc1C(=O)Nc1nc2ccccc2[nH]1 | -35.3% | x | x
O=C(/C=C/c1ccc(Cl)c([N+](=O)[O-])c1)Nc1ccc(NC(=O)c2ccco2)cc1 | 2.2% | 2.9% | u
Cc1cccc(C(=O)Nc2sc3c(c2C(=O)NCc2ccco2)CCCC3)c1 | x | 3.4% | -8.6%
O=C(/C=C/c1ccc(Cl)c([N+](=O)[O-])c1)Nc1cccnc1 | 3.1% | -20.9% | -13.4%
COc1ccccc1C(=O)Nc1c(C(=O)N2CCN(c3ccccc3F)CC2)oc2ccccc12 | x | -4.4% | -0.2%
Cc1c(NC(=O)c2cccs2)cccc1-c1nc2cc(Cl)ccc2o1 | x | -5.5% | u
CN(C)c1ccc(C(CNS(=O)(=O)c2ccccc2)N2CCc3ccccc32)cc1 (stereo not drawn) | x | -2.3% | 15.8µM*
CCCCC[C@H](O)/C=C/C=C/C/C=C\CCCC(=O)O | x | 2.2% | -8.0%
[O-]/C(=C(\C(=S)Nc1cccc2ccccc12)[n+]1ccccc1)c1ccc2c(c1)OCCO2 | 15.6% | -5.6% | 12.6µM*
Cc1cc(C)nc(/N=C(/NC(=O)Nc2ccc(Cl)c(Cl)c2)Nc2ccccc2)n1 | -2.4% | -2.0% | u
C=C(C)Cn1c(SCC(=O)Nc2cccc(Cl)c2)nc2sc3c(c2c1=O)CCCC3 | x | -2.5% | u
Cc1ccc(N(CC(=O)N/N=C/c2cc(C)n(-c3ccccc3)c2C)S(C)(=O)=O)c(C)c1 | 9.0% | -2.8% | -2.5%
CCCNC(=O)c1c(NC(=O)C2COc3ccccc3O2)sc2c1CCCC2 (stereo not drawn) | 6.2% | 1.7% | 20µM*
Cc1cc(C)cc(OCC(=O)Nc2ccc(N3CCN(C(=O)c4ccco4)CC3)cc2)c1 | 12.9% | -7.4% | 5.0%
SMILES | NS1 inh | Cruzain Triton | Cruzain inh noDet
Cc1cccc(-c2nnc(NC(=O)c3cccs3)s2)c1 | 2.1% | -0.2% | 15.8µM*
Cc1nn(-c2ccccc2)c(N2CCCC2)c1/C=N/NC(=S)Nc1cc(C(F)(F)F)ccc1Cl | 12.8% | -3.9% | 10µM*
O=C(O)/C=C\c1ccc(O)c(O)c1 | x | -9.6% | -7.0%
COc1ccc(S(=O)(=O)NCCc2sc(-c3cccnc3)nc2C)cc1OC | x | -2.6% | -4.4%
CC(=O)c1cc(C(=O)Nc2cc(C)cc(C)c2)c2ccccn12 | x | -14.0% | u
COCCNC(=O)c1ccc2c(c1)N(Cc1cccc(Cl)c1)C(=O)c1ccccc1S2=O (stereo not drawn) | x | -2.2% | 12.2%
CCOC(=O)C(Cc1ccccc1)C(=O)Nc1ccccc1C (stereo not drawn) | -6.2% | 2.2% | 3.5%
O=C(NCCc1c[nH]c2ccccc12)C(=O)NCC1OCCCN1S(=O)(=O)c1ccccc1 (stereo not drawn) | -5.6% | -3.6% | 25.1µM*
C=CCNC(=S)N/N=C/c1ccc(-c2cc(Cl)ccc2Cl)o1 | 11.1% | 0.8% | 7.94µM*
COc1ccc(C2CC(c3ccc4ccccc4c3OC(C)=O)=NN2C(=O)/C=C/c2ccccc2)cc1 (stereo not drawn) | 21.7% | -0.6% | 7.94µM*
O=S(=O)(Nc1ccc2c(c1)nc1n2CCN(Cc2ccccc2)C1)c1ccccc1 | 5.5% | -5.0% | u
O=Nc1c(-c2c(O)[nH]c3cc(Br)ccc23)[nH]c2ccccc12 | -20.5% | -3.4% | 31.6µM*
CC(=O)[O-].CC(=O)[O-].CC(=O)[O-].[Cr+3] | x | 1.3% | 1.5%
COc1ccc(CNC(=O)c2ccc3c(c2)N(Cc2ccccc2)C(=O)c2ccccc2S3(=O)=O)cc1 | x | 0.5% | u
O=C(c1ccccc1)c1nn(-c2ccc(Cl)cc2)cc1C(=O)c1cc2ccccc2oc1=O | -8.4% | -4.6% | 25.1µM*
Cn1c(N)c(C(=O)COC(=O)c2cc(C(F)(F)F)nc3ccccc23)c(=O)n(Cc2ccccc2)c1=O | u | -6.2% | 0.3%
[O-]/C(=C(\C(=S)Nc1cccc2ccccc12)[n+]1ccccc1)c1cccs1 | 12.9% | x | x
O=[N+]([O-])c1ccc(N2CCN(S(=O)(=O)c3ccc4ccccc4c3)CC2)cc1NCC1CCCO1 (stereo not drawn) | 2.8% | 1.4% | 15.8µM*
COc1ccccc1N1CCN(C(=O)CSc2ncnc3scc(-c4ccccc4)c23)CC1 | 21.5% | 0.2% | 6.5%
O=C(O)c1ccc(CNCc2ccccc2)cc1 | -1.0% | 1.9% | 2.7%
NC(=O)CN1CCN(c2nc(-c3ccc(F)cc3)cs2)CC1 | 7.1% | -1.8% | 0.4%
O=C(NCc1ccc(F)cc1)C(=O)NCC(c1ccc2c(c1)OCO2)N1CCOCC1 (stereo not drawn) | x | -0.7% | -5.5%
O=C(NCc1ccc2c(c1)OCO2)C1CCN(c2ccc(S(=O)(=O)N3CCCC3)cc2)CC1 | 12.2% | -1.1% | 25.1µM*
CC(=O)Nc1ccc(S(=O)(=O)NCc2ccc3c(c2)cc(C)n3C)cc1 | 11.3% | -0.1% | -5.7%
Cc1cc(C(=O)NCc2ccc3c(c2)OCO3)ccc1[N+](=O)[O-] | 10.3% | x | x
SMILES | NS1 inh | Cruzain Triton | Cruzain inh noDet
CC1=Nc2cc(C(=O)N3CCCC3)ccc2Sc2c(C)ccc(C)c21 | -13.8% | x | x
Cc1ccc(Cn2cc(/C=N/Nc3ccc([N+](=O)[O-])cn3)c3ccccc32)cc1 | 10.3% | -4.0% | 6.31µM*
O=C(COc1ncnc2ccccc12)Nc1ccc(Cl)c([N+](=O)[O-])c1 | 6.1% | -7.1% | -10.8%
COc1ccccc1C(=O)Nc1sc2c(c1C(=O)NCc1ccco1)CCCC2 | 1.9% | -24.0% | 7.94µM*
Cc1ccc(CSCCNC(=O)/C=C/c2ccc(Cl)cc2)cc1 | 3.3% | 3.8% | 12.6µM*
COc1cccc([C@@H]2Oc3ccc(Br)cc3C[C@H]2O)c1 | x | 1.1% | -9.2%
COc1ccc(-c2cc(C#N)nc(Oc3ccc(Cl)cc3)n2)cc1 | 1.5% | 28.2µM* | 25.1µM*
